# Source: PubChem (National Center for Advancing Translational Sciences (NCATS))
# An excerpt weighted towards active compounds, which were near 2.7% of everything screened.
# ALOX12 inh: ALOX12 (human) lipoxygenase inhibition | P18054 | purified 12hLO, xylenol orange hydroperoxide absorbance | Potency, µM (highest dose often 108 µM), for the others: at the top dose activity change, negative = inhibition, hits mostly inhibitors | 580,000 tested, 1.1% active | AID 1671190; further: potency means the concentration at half of the fitted maximal effect; on the % scale 0 is the no-effect control and ±100 the full control effect
# Target sequence (P18054 whole entry, looked up): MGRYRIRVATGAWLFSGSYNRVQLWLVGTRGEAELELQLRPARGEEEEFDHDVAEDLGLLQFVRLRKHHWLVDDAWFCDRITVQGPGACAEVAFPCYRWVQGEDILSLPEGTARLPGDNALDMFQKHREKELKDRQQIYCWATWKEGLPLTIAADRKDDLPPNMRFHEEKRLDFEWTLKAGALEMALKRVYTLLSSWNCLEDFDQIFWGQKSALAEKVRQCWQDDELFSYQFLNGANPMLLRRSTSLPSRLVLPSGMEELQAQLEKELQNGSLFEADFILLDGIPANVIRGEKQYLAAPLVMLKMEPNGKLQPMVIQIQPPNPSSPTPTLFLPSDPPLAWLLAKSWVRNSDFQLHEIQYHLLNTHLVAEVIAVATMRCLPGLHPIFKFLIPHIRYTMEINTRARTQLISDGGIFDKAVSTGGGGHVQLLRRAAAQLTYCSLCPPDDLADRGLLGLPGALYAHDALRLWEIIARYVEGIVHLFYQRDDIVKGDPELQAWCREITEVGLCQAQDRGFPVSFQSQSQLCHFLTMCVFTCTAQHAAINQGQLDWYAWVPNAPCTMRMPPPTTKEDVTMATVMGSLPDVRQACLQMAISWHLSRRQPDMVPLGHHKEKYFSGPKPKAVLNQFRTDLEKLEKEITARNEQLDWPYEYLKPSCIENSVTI
#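 Purified human 12hLO at 150 nM in 25 mM Hepes, 0.01% Triton X-100, pH 7.0, preincubated 15 min at room temperature with compound. Reaction started with 40 uM arachidonic acid, 30 min at room temperature. Hydroperoxide measured by Fe-xylenol orange, 573/405 nm absorbance ratio.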
# Nrf2 inh: Nrf2 pathway inhibition; A549 ARE-Fluc reporter, luciferase luminescence, 18-24 h; Potency, µM (top dose mostly 46 µM), without a hit: at the highest dose activity change, negative = inhibition, most hits filed as inhibitors; AID 504444; 360,000 tested, 2.1% active; further: potency means the concentration at half of the fitted maximal effect; on the % scale 0 is the no-effect control and ±100 the full control effect; nearly all actives have a fitted effect of over 60% in size
#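 A549 ARE_Fluc cells, 5000/well, 5% FBS OPTI-MEM; compounds in dose-response, 18-24 h at 37 °C/5% CO2; CellTiter-Fluor viability read (Ex 405/Em 525), then BugLite luciferase luminescence = Nrf2 activity.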
# ERG-DNA inh: inhibitors of human ERG Ets domain-DNA interaction; P11308; fluorescence polarization, His-ERG Ets domain / labelled DNA; Potency, µM (doses to about 76.9 µM), inactives show top-dose FP activity, negative = inhibition, hits mostly inhibitors; 370,000 tested, 0.028% active; AID 624246; active means well fitted inhibition curve with a large enough effect in the polarisation, with a control signal flat; inconclusive means small, poorly fitted or top-dose-only effect, or effect the other way, or a change in a side signal; inactive means no such curve, though single readings can be large or run the other way; the % refers to the polarisation;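 further: polarization taken with two DNA probes labelled with fluorescein and Texas red; potency means the concentration at half of the fitted maximal effect; % of control where 0% means no effect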
#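 His-tagged ERG Ets domain (1 uM in the protein solution; 300mM KCl, 50mM Tris-HCl, 1mM EDTA, 1mM DTT, pH 7.5) received compound, then a probe mix of 5 nM fluorescein-DNA and 100nM Texas-615-DNA. Fluorescence polarization was read for both dyes.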
# Nrf2 ARE act: activates Nrf2 signaling | Potency, µM (series often up to 46.1 µM), for the others: at the highest dose activation, most hits filed as activators | AID 624171 | 410,000 tested, 0.31% active | AREc32 ARE-luciferase reporter (MCF7-derived line), luminescence, 24 h; further: potency means the concentration at half of the fitted maximal effect; % of control where 0% means no effect; nearly all actives have a fitted effect of over 65% in size
#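 ARE activation measured as luciferase luminescence (Steady-Glo, 30 min RT) in AREc32_Fluc cells after 24 hr compound exposure at 37 deg C, 5% CO2; cells seeded overnight at 1000/well in OPTI-MEM, 5% FBS.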
# A549 tox: counter-screen for Nrf2 inhibitors: cytotoxicity in A549 cells. 390,000 tested, 0.16% active. A549 ARE-Fluc cells, CellTiter-Fluor viability, 18-24 h. Potency, µM (highest dose often 46 µM), inactives show top-dose activity change, negative = cytotoxicity, most hits filed as inhibitors. AID 504648; further: potency means the concentration at half of the fitted maximal effect; on the % scale 0 is the no-effect control and ±100 the full control effect
#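 Cytotoxicity counterscreen: CellTiter-Fluor fluorescence was measured in A549 ARE_Fluc cells after 18-24 h of compound exposure in a concentration series. The subsequent BugLite luminescent read reports ARE-luciferase activity.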
# LDHA inh: inhibitors of human lactate dehydrogenase A; P00338; AID 1347041; activity change, % (values are at about 110 or 230 µM); 480,000 tested, 0.15% active; purified LDHA, NADH/diaphorase-resazurin fluorescence; active compounds read low; in the data active means activity change below about -30%; inconclusive means mostly about -25% to -30%;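 further: plate controls were DMSO wells for no effect and wells without enzyme for full effect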
#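 Enzyme activity of human lactate dehydrogenase 5 (2 nM; 0.06 mM NADH, 0.2 mM pyruvate, 5 min, RT) is measured via a resazurin/diaphorase fluorescence readout of residual NADH.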
# * = called active by the depositor; ? = inconclusive; . = no result shown; [ ] = remark or other dose. Unless noted, the call rests on the fitted dose curve; in most records, active means well fitted curve in the direction sought with a large enough effect; inconclusive means small, poorly fitted or top-dose-only effect, or another doubt; inactive means no such curve, though single readings can be large; an effect the other way counts as inactive or inconclusive.
SMILES,ALOX12 inh,Nrf2 inh,ERG-DNA inh,Nrf2 ARE act,A549 tox,LDHA inh
O=C(/C=C/c1ccccc1)NC(NC(=S)Nc1ccc(Cl)cc1Cl)C(Cl)(Cl)Cl (configuration not stated),.,21µM*,-10%,5%,?,-4
CCOc1ccc(Nc2oc(-c3ccccc3C)nc2C#N)cc1,?,.,.,.,.,-16
Cc1ccc(CNCc2cccs2)s1,-20%,.,.,.,.,0
O=C(COc1ccccc1F)Nc1ccc2nc(SCC(=O)N3CCCC3)sc2c1,-14%,?,3%,7%,-14%,-1
COc1ccc(CNC(=O)C(C)C)cc1,-43%,.,.,.,.,0
O=c1[nH]c(/C=C/c2ccc([N+](=O)[O-])cc2)c([N+](=O)[O-])c(=O)[nH]1,?,4%,0%,0%,-7%,-2
Cc1ccc(OCc2cc(C(=O)NC3CCCCC3)no2)cn1,0%,0%,-5%,-1%,0%,-4
C=C(C)CNC(=S)N/N=C1\CCCCc2ccccc21,35µM*,?,0%,5%,6%,-3
Cc1cc(O)c2c(C)c(CC(=O)NCCc3cccc(F)c3)c(=O)oc2c1,28µM*,.,.,.,.,0
COc1cc([N+](=O)[O-])cc(/C=C2/SC(=S)N(Cc3ccccc3)C2=O)c1O,16µM*,21µM*,-5%,2%,3%,3
COc1ccccc1N1CCN(C(=O)C2CCN(S(=O)(=O)c3ccc4c(c3)CC(C)N4C(C)=O)CC2)CC1 (configuration not stated),2%,-18%,2%,0%,11%,-2
S=c1[nH]c2ccc(Cc3ccc4[nH]c(=S)[nH]c4c3)cc2[nH]1,45µM*,9%,1%,0%,-1%,-1
CSC(C)C(=O)Nc1sccc1C#N (configuration not stated),44%,.,.,.,.,2
COc1ccc(S(=O)(=O)N2CCN(c3ncccn3)CC2)cc1OC,35µM*,2%,7%,0%,0%,-7
CCCCn1c(SCC(=O)Nc2nnc(CC)s2)nc2c1c(=O)n(C)c(=O)n2C,-16%,8.2µM*,-3%,0%,-3%,-3
c1ccc2c(c1)ccc1ccccc12,14%,2%,2%,-1%,4%,-11
Cn1cnnc1SCC(=O)Nc1sc2c(c1C#N)CCCCC2,?,?,5%,4%,-9%[1.84 µM],0
Nc1c(N)c2ccccc2oc1=O,-18%,15%,.,19%,-8%,-1
O=C(CN1CCN(S(=O)(=O)c2ccc(Br)cc2)CC1)N/N=C/c1cc([N+](=O)[O-])ccc1Cl,-23%,0%,8%,13µM*,1%,-4
CCC(CC)NC(=O)CN(C)CC(=O)Nc1ccc(Cl)c(C(F)(F)F)c1,?,.,.,.,.,-2
Cc1nc2ccccc2c(=O)n1NCc1cc(Br)cs1,3%,-12%,.,7.9µM*,6%,-7
C[N+](C)(C)CCCC#CC#CCCC[N+](C)(C)C,40µM*,.,.,.,.,-13
CCOc1cc(-c2sc(Nc3ccccc3)n[n+]2-c2ccc(F)cc2)ccc1OC,-27%,9%,1%,2%,1%,-3
O=S(=O)(c1ccccc1)N1CCC(N2CCCCCC2)CC1,4.5µM*,12%,4%,-1%,-4%,-6
CCCOc1ccc(C[N+](C)(C)C)cc1C[N+](C)(C)C,63µM*,.,.,.,.,-1
SMILES,ALOX12 inh,Nrf2 inh,ERG-DNA inh,Nrf2 ARE act,A549 tox,LDHA inh
O=C1CSC(=S)N1N=Cc1ccccc1O,6.3µM*,-8%,61%,6%,-4%,2
CC(CCc1ccc(O)cc1)NC(c1ccccc1)c1ccc(Cl)cc1 (configuration not stated),?,23µM*,6%,0%,?,2
Cn1c2ccccc2c2nnc(SCCOc3ccccc3)nc21,.,5.2µM*,.,.,-10%,2
COc1ccccc1CN1CCN(Cc2ccc3ccccc3c2)CC1,?,24%,4%,0%,-1%,-19
COc1ccc(CNc2ccnc(-c3ccc4c(c3)OCO4)n2)c(OC)c1,20µM*,.,.,.,.,.
O=C(Cc1ccccc1)Nc1ccccc1N1CCOCC1,0%,.,-11%,0%,-1%,-3
Cc1ccc(S(=O)(=O)N2CCCCC2)cc1NC(=O)CSc1nncn1-c1ccccc1,-10%,18µM*,-2%,2%,-2%,-4
CC(C)(C)NC(=O)/C(=C/c1ccc(-c2ccc(Cl)cc2)o1)NC(=O)c1ccc(Cl)cc1,?,.,.,.,.,-4
N#Cc1cccc(NCC(=O)Nc2cccc(S(=O)(=O)N3CCCCC3)c2)c1,?,?,-3%,0%,-2%,-2
COc1ccc(-c2n[nH]c(=S)n2CC(C)C)cc1,?,-17%,1%,0%,-8%,-12
O=c1nc2c(O)cccn2c2c1c(=O)[nH]c1ccccc12,?,13%,1%,5.6µM*,-8%,14
CCOC(=O)c1sc(NC(=O)c2ccc(S(=O)(=O)N3CCCCCC3)cc2)nc1-c1ccccc1,-7%,?,-1%,0%,-7%,3
Clc1ccc(-n2c(Cc3ccccc3)nnc2SCc2nc(-c3cccs3)no2)cc1,0%,?,0%,0%,?,1
O=C(Nc1cccc(Br)c1)c1ccc(Cl)c(S(=O)(=O)N2CCOCC2)c1,3%[57.4 µM],10µM*,.,-1%,?,-1
Cc1ccccc1NC(=O)/C(C#N)=C\c1ccsc1,-8%,?,-3%,8.9µM*,0%,-5
COc1ccccc1NC(=O)C(NC(=O)OC(C)(C)C)C(C)OCc1ccccc1 (configuration not stated),-29%,23µM*,2%,0%,-5%,-2
COc1cc(NC(=O)CSc2nnnn2Cc2ccccc2)cc(OC)c1,0%,0%,3%,1%,17%,-1
Brc1cc2c(cc1Cn1nnc(-c3ccccc3)n1)OCO2,5%,.,.,.,.,0
CC/C(=N\NC(=S)Nc1ccc(OC)cc1)c1ccc(OC(F)F)cc1,35µM*,-5%,-20%,11%,-5%,1
CC(Cn1cccn1)NC(=O)N1CCN(Cc2ccncc2)CC1 (configuration not stated),4%,.,.,.,.,-1
Cc1n[nH]c(C)c1NC(=O)CN1CCN(S(=O)(=O)c2ccc(C(F)(F)F)cc2)CC1,-69%,-3%,-8%,2%,12%,-37*
